Compounds with a hit are over-represented: about 18% of the library has one in this group of screens.
TDP1 block: blocks human tyrosyl-DNA phosphodiesterase 1; recombinant TDP1, AlphaScreen DNA substrate cleavage; AID 485290; 350,000 compounds, 0.28% hits; Potency, µM (series often up to 130 µM), for the others: at the highest dose activity change, negative = inhibition, most hits filed as inhibitors; also: nearly all actives have a fitted effect of over 40% in size
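Compounds were preincubated with Tdp1 (1 nM final) for 15 min at room temperature before substrate (15 nM final) started a 5 min reaction; beads (10 ug/ml final) were then added for 10 min before AlphaScreen detection.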
KAT2A inh: GCN5L2 (KAT2A) acetyltransferase inhibition | Q92830 | GCN5L2 HAT assay, ThioGlo1 CoA-SH fluorescence | Potency, µM (doses to about 58.9 µM), for the others: top-dose activity change, negative = inhibition, most hits filed as inhibitors | 390,000 compounds, 0.21% hits | AID 504327
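Enzyme at 20nM final was mixed with library compounds for 15 min at room temperature. Peptide H3(1-25) at 75uM, acetyl-CoA at 70uM and ThioGlo1 at 50uM were then added. Plates were read immediately and after 20 min (Ex340nm/Em540nm).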
DT40 TDP1 no CPT: qHTS for Inhibitors of human tyrosyl-DNA phosphodiesterase 1 (TDP1): qHTS in cells in absence of CPT; DT40 Tdp1-/- hTDP1 cells, no CPT, ATP luminescence, 48 h; Potency, µM (highest dose often 46.2 µM), inactives show at the top dose activity change, negative = growth inhibition, actives largely listed as inhibitors; 420,000 compounds, 15% hits; also: nearly all actives have a fitted effect of over 55% in size
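No-CPT arm: Tdp1-/-;hTDP1 DT40 cells (400/well) plus compounds, incubated ≥48 hr at 37 °C. Readout CellTiter-Glo luminescence.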
TDP1 cell CPT: growth inhibition of DT40 Tdp1-/-;hTDP1 cells with camptothecin (screen for TDP1 inhibitors) | chicken DT40 Tdp1-/-;hTDP1 cells + 20 nM CPT, ATP luminescence, 48 h | Potency, µM (titrated, usually from 46.2 µM), inactives show at the top dose activity change, negative = growth inhibition, most hits filed as inhibitors | 420,000 compounds, 12% hits; also: nearly all actives have a fitted effect of over 55% in size
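Chicken DT40 Tdp1-/- cells complemented with human TDP1, 400 cells/well, exposed to compounds plus 20 nM camptothecin for at least 48 h at 37 C; viability read as ATP content by CellTiter-Glo luminescence.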
VDR inh: vitamin D3 receptor (human) inhibition; VDR-SRC2-3 peptide fluorescence polarization, 2 h; AID 504847; 400,000 compounds, 0.93% hits; Potency, µM, inactives show max response, negative = inhibition, usual class: inhibitors
Target sequence (P11473 whole entry, looked up): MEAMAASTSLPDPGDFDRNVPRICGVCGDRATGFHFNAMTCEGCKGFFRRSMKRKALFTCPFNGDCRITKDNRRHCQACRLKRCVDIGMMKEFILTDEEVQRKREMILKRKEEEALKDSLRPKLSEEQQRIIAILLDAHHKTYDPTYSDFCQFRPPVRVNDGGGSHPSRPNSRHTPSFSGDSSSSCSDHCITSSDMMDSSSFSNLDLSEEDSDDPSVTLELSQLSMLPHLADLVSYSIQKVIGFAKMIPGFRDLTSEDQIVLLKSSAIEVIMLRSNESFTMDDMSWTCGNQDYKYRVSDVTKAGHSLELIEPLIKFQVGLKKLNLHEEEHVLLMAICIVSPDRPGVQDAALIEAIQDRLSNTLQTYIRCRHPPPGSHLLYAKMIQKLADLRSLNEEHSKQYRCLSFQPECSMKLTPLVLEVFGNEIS
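The screen uses fluorescence polarization to detect compounds that interfere with recruitment of the SRC2-3 coactivator peptide to VDR; plates are read after 2 h at room temperature.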
PLK1 PBD block: inhibitors of human PLK1 polo-box domain binding; P53350; Plk1 PBD binding of FITC phosphopeptide, fluorescence polarization; Potency, µM, for the others: max response, negative = inhibition, hits mostly inhibitors; 360,000 compounds, 2.8% hits; also: series mostly up to about 57 µM; nearly all actives have a fitted effect of over 65% in size
Starred values were filed as active, the others as inactive; ? = inconclusive; / = no result shown; ! = not confirmed by another sample; [ ] = another dose, or the depositor's remark. Calls follow the shape of the dose curve; as a rule, active = well fitted curve in the direction sought with a large enough effect; inconclusive = small, poorly fitted or top-dose-only effect, or another doubt; inactive = no such curve, though single readings can be large; an effect the other way counts as inactive or inconclusive. % is scaled to controls: 0 for no effect and ±100 for the full control effect; potency is read from the fitted curve at half-maximal effect.

SMILES | TDP1 block | KAT2A inh | DT40 TDP1 no CPT | TDP1 cell CPT | VDR inh | PLK1 PBD block
CN(C)CCCNS(=O)(=O)c1ccc(N2CCN(Cc3ccc4c(c3)OCO4)CC2)c([N+](=O)[O-])c1 | 0%[0.0935 µM] | -1% | 21µM* | 23µM* | -21% | -19%
COc1cccc(NC(=O)c2sc3nc4n(c(=O)c3c2C)CCC4)c1 | 0% | -5% | 15µM*! | ? | -5% | -13%
CSc1ccc(CN(C)C(=O)c2ccc(S(=O)(=O)Nc3ccccc3)cc2)cc1 | 0%[0.505 µM] | -9% | 21µM* | 18µM* | -6% | -13%
COc1ccccc1C(=O)NC(=O)CSc1nncn1C(C)C | / | -30% | 4% | -2% | -8% | -2%
O=C(CSc1ncccn1)Nc1ccc2c(c1)CCC2 | / | 38% | -6% | -13% | -12% | -1%
CC(=O)Nc1cccc(OCC(O)Cn2cnc3ccccc32)c1 (stereo not drawn) | 1% | 2% | -4% | -15% | 3% | -5%
Cc1cc(C)n(-c2ccc(C(=O)Nc3ccc(S(=O)(=O)N(C)C)cc3)cc2)n1 | 5% | -1% | 23µM* | ? | 9% | 2%
Cc1ccc(CCNC(=O)CCCn2c(=O)c3ccccc3n(CC(=O)Nc3cc(Cl)ccc3C)c2=O)cc1 | -2% | -2% | ? | ? | 11% | /
CCOC(=O)C1=C[C@@H](C(=O)OCC)[C@@H]2C3=C(C(=O)C2(C)C)[C@H](c2ccccc2)[C@@H]2C(=O)N(c4ccccc4)C(=O)[C@@H]2[C@@H]3C1 | 17% | / | / | / | ? | /
Cc1cccc(-n2c(C)n[nH]c2=S)c1C | / | / | -6% | -1% | -21% | -15%
Cc1ccc(NC(=O)C(=O)NCC(c2cccnc2)N2CCN(Cc3ccccc3)CC2)cc1 (stereo not drawn) | 5% | -2% | 18µM* | 23µM* | 4% | /
Cc1cc(Nc2cccc(Cl)c2C)n2nc(Cc3ccccc3)nc2n1 | 7% | -11% | -30% | ? | 8% | /
Cc1nn(C)c2c1c(-c1ccccc1)cc(=O)n2C(C)C(=O)NCCc1ccc(Cl)cc1 (stereo not drawn) | 5% | -11% | ? | ? | 2% | /
COc1ccc(/C=C/C(=O)N(CC(C)C)CC(C)C)cc1Br | 3% | -7% | 16µM* | 16µM* | -10% | -5%
CCn1c(=O)c2cc(C(=O)Nc3cccc(C(F)(F)F)c3)sc2c2ccccc21 | 2% | -6% | 9.2µM* | 7.3µM* | -14% | /
CCc1ccc(CNC(=O)CN2C(=O)CCn3nc(-c4cn(C)c5ccccc45)cc32)cc1 | 11% | 4% | -21% | 16µM* | 3% | /
CC1CCc2c(sc(NC(=O)c3ccc(N4C(=O)CCC4=O)cc3)c2C(N)=O)C1 (stereo not drawn) | 2% | -1% | 0% | -2% | -11% | -2%
CC(=O)c1c(C)[nH]c(C(=O)/C(C#N)=C/c2cccc(C)c2)c1C | 10% | -2% | -23% | -22% | -24% | 6µM*
Cc1ccc(CN(C(=O)COc2cccc([N+](=O)[O-])c2)c2ccccn2)o1 | 4% | -6% | ? | ? | 11% | /
CC(=O)OCC(=O)[C@]1(O)C(OC(C)=O)CC2C3CCC4=CC(=O)C=C[C@@]4(C)[C@]3(F)C(O)C[C@]21C (stereo partly drawn) | 12%[56.1 µM] | 4% | -8% | -4% | 12% | /
COc1cccc(/C=N/Nc2nc(Nc3ccccc3)nc(-n3nc(C)cc3C)n2)c1O | 13% | -7% | 0.58µM* | 0.82µM* | 9% | -4%
Cc1cccc(NC(=O)c2sc3nc(N4CCOCC4)c4c(c3c2N)CC(C)(C)OC4)c1 | 0% | -1% | 7.3µM* | ? | 4% | /
CCOC(=O)c1c(NC(=O)C2CCCO2)sc(C(=O)OC(C)(C)C)c1C (stereo not drawn) | -2% | 2% | ? | ? | ? | 6µM*
CN(C)c1ccc(CNC(=O)CCCN2C(=O)CCn3nc(-c4cccn4C)cc32)cc1 | 9% | -8% | 0% | -6% | 12% | /
CCc1c(C)c2ccc(OCC(=O)NCC3CCC(C(=O)O)CC3)c(C)c2oc1=O (stereo not drawn) | / | -8% | -17% | 0% | -3% | -12%

Screening data: PubChem, National Center for Advancing Translational Sciences (NCATS)
